According to the supplement of paper PMC3334620:
The full ranking holds about 33,000 sequences; the median of “E-score (-0.5 to 0.5)” is about -0.017, and the highest 2% start at about 0.3. The sample holds the highest values, similar sequences and a random draw of the others, so the mix is not that of the screen.

Molecular target: T1, Sut1 (UniProt P53032)
T1 sequence: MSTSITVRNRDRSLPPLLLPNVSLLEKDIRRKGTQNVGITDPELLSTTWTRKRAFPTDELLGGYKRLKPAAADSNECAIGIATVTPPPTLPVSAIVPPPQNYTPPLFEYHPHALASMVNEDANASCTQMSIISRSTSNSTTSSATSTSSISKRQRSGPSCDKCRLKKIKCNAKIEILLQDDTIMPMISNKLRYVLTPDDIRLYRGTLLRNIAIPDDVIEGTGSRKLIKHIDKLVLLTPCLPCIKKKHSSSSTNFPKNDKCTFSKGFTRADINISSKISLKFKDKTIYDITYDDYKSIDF
Assay: PBM E-score (8-mer binding enrichment) (E-score (-0.5 to 0.5)); higher = stronger / more preferred TF binding
Details: protein concentration: 200 nM; construct: GST-full length
Protocol: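 Universal 'all 10-mer' protein binding microarrays (Agilent AMADID 015681) probed with GST-tagged S. cerevisiae TFs (full-length or DBD) made by in vitro transcription/translation (PURExpress), about 100-200 nM. Bound TF was detected with fluorescent anti-GST. Each ungapped 8-mer (which stands for itself and its reverse complement) is scored by the PBM enrichment score (E-score), a modified Wilcoxon-Mann-Whitney statistic from -0.5 to +0.5, computed with the Universal PBM Analysis Suite. Scale: above 0.35 generally sequence-specific binding.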

Sequence	PBM E-score
GGTGCAAA	0.0509
GATGAAGC	-0.0232
TGGAATAA	0.122
AGCTATCA	-0.0476
CGGACCTA	0.42
ATTCTCAG	0.00054
CACTAAGG	-0.146
CATCGAAC	-0.0517
CGGAGATC	0.445
AAATTCCG	0.337
AGCGTCAT	-0.0756
CCGCGGAA	0.253
GGACGGAC	0.285
CCGGAAGA	0.312
AACCCGAG	0.0811
AGAACCAT	0.12
AAGGTCTC	-0.0653
AGGAGAAC	-0.0513
GTGGATTA	0.0983
CCTCCGCG	-0.0947
ACAGGAGA	-0.137
CTCAGGAG	-0.179
AGAATTGG	0.13
AGTTCGGC	0.126
TCGGAGAA	0.436

Sequence	PBM E-score
GCAACTAC	0.0638
CTATTGGC	-0.227
CAGTCCAG	-0.325
CGGATCAA	0.16
ACGGAGCT	0.386
ACTTCCGA	0.245
TCAAAGGA	-0.0285
CTCGTTCA	-0.205
AAAGATTA	0.306
CAATATTA	0.296
ATACTCCC	0.108
GACTTATC	-0.0236
CGTCGGAC	0.247
GTCCAAAC	-0.0427
ATCCGGTG	0.0918
TACGGACA	0.282
CGAAAACC	0.0693
TGGTTAAA	0.159
GAAAAACA	0.125
CTTGAACA	0.0785
CGAGTTTA	0.0867
GCTTCGGA	0.324
AATAAATT	0.237
GATTAAAC	0.114
GTATCGGA	0.281

Sequence	PBM E-score
CGTAATAA	0.0956
GAAACAAA	0.321
ACCCCGAT	0.342
TCCGAGAA	0.407
ACCTGATC	-0.177
ATCGGAGA	0.416
AATTCCCA	0.0113
CATCCGGG	-0.0527
GCGACTCC	0.119
ATCCGGAG	0.414
ATTCGTAC	0.154
AAATTAAC	0.236
GAAACTAA	0.00617
AAAAAACT	0.198
ATCGGTAG	0.0989
AGAGTCCG	0.449
CCCCGGGG	0.198
CGAACTCG	-0.0661
CGAAGTCA	-0.081
CGCCGGAG	0.391
ACGGACCG	-0.0134
CGCTCCGC	0.0358
ACAGTCCG	0.312
ATCTCCAA	0.158
CTCCGAAG	0.457

Sequence	PBM E-score
AAAACTCT	0.0523
CGAATATA	0.231
AGTTCTCC	0.0174
CAAAGTTG	-0.0132
ATCCTAAG	-0.175
CGATTCCC	-0.0189
ATGCAATC	0.102
TCCGGCGA	0.301
AGTATCGG	0.176
ATCCGGCA	-0.166
TCCGTCCA	0.316
AAGCGACC	0.0829
AAACTCCA	0.297
CCCACTAG	-0.248
CGGAATTC	0.323
TCAACGGA	0.246
AGTCGAAA	0.115
GGTACGGA	0.155
GGGACTCA	-0.288
AAACTGAA	0.171
CAGTCCGG	0.353
AGATGATA	0.175
CTGGAGTA	0.0562
CTCCGTCA	0.369
CTAGCTAG	0.132

Sequence	PBM E-score
GATACGGC	-0.104
CTCTCGAA	-0.282
ACAAATAT	0.339
GCCCCGGA	0.29
ATCAATTA	0.31
GAGTCCGC	0.282
ATTGACCG	0.0305
GCGGAGCC	0.113
CGGAAATC	0.212
ACGGAAGA	0.147
TAACCGTA	-0.0185
TCCACTAA	0.0668
CCGATTGC	0.109
GCCAAGCC	-0.0191
CTCGGATC	0.204
CCTTCGCA	-0.178
GTTTCCAA	0.0451
CAAATTCA	0.0268
ACTACTCT	-0.0164
CTTAAAGC	-0.0652
ACAGTCCC	-0.2
CAACCGGC	-0.0694
CCCTCGCG	-0.204
AGGAATTA	0.137
CAAACTTA	0.196

Sequence	PBM E-score
ATTTGCAG	0.0722
AGGGGTGG	-0.277
ACACCGCA	0.0401
CTAACTGA	0.0767
GTTTGGTA	0.178
CACAAAGG	-0.0165
CAATCTAG	-0.0129
ACGGAAAA	0.243
GTACCGGA	0.342
AAAATGAC	0.157
GAGAAGGA	-0.0992
CGCAAACG	-0.00322
AACTAACT	0.175
AATTAAAC	0.329
AATTGCAG	0.0512
AGCTCCCG	-0.173
TTTGAAAA	0.31
AGCTCTAC	-0.325
TGTCTGAA	0.0592
CTAAACTC	0.225
TATATTGA	0.332
AGAATCCA	0.00183
GATGCTAA	0.0485
AGGACTTA	-0.0276
CGGAGTGC	0.468

Sequence	PBM E-score
CCCGTTAA	-0.176
AGCTCCTA	-0.173
TGTATAAA	0.157
GCGGAGTA	0.458
CGAAATAC	0.215
AATTCCGT	0.317
ACTTGGGG	-0.203
CTCCGATC	0.38
AGGCCGGA	0.279
AAGTGTCC	0.0158
GCCCGGAA	0.244
CCTACTCA	0.021
AATCCGGC	-0.0834
CGGTCCGA	0.264
CTCGGAGA	0.419
CACCGTTA	0.0406
TCGATCAA	-0.00575
ACGTCGAT	0.0428
CTATAAAA	0.183
CGGAGTCA	0.474
AGCCCGGC	0.00111
GAATATAA	0.153
